The full data set covers some 7,900 targets. This sample favours those with a hit. About 0.6% of all pairs of compound and target were hits.
Compound: Cc1cn(-c2cc(NC(=O)c3ccc(C)c(Nc4nccc(-c5cccnc5)n4)c3)cc(C(F)(F)F)c2)cn1 [nilotinib]
Experiment: log2 fold change, soluble protein after heating vs DMSO (PISA); higher = thermal stabilisation; K562 cells, 10 uM, 30 min; active = over 0.2 and 3.5 SD of the protein, either way, in both replicates (recomputed)
Summary of the method: (§1)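 Thermal stability values are relative to control samples and come from duplicates. They are expressed as log2 fold changes. For measurement, K562 cells (2×10^6 cells/mL) received 10 μM compound for 30 min, and aliquots were heated for 3 min over 48°C-58°C, pooled, and extracted at 4°C in PBS with 0.5% NP-40. Soluble protein, the supernatant after 21,000xg for 90 min, was quantified by TMTpro 16plex LC-MS/MS with equalised channel sums.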

Sequence of UniProt Q8N6T3 (Q8N6T3 whole entry, looked up): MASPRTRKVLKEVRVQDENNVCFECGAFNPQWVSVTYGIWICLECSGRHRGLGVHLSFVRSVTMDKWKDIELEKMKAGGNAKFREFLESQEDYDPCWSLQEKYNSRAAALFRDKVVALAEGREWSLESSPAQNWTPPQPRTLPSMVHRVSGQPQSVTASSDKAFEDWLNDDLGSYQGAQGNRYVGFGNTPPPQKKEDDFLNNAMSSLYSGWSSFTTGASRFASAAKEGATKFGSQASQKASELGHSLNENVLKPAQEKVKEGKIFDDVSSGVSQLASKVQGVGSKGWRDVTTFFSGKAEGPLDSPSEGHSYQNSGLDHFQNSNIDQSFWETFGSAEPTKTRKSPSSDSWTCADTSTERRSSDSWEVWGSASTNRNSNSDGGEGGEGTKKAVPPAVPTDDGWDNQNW
Sequence of UniProt Q01484 (Q01484 whole entry, looked up): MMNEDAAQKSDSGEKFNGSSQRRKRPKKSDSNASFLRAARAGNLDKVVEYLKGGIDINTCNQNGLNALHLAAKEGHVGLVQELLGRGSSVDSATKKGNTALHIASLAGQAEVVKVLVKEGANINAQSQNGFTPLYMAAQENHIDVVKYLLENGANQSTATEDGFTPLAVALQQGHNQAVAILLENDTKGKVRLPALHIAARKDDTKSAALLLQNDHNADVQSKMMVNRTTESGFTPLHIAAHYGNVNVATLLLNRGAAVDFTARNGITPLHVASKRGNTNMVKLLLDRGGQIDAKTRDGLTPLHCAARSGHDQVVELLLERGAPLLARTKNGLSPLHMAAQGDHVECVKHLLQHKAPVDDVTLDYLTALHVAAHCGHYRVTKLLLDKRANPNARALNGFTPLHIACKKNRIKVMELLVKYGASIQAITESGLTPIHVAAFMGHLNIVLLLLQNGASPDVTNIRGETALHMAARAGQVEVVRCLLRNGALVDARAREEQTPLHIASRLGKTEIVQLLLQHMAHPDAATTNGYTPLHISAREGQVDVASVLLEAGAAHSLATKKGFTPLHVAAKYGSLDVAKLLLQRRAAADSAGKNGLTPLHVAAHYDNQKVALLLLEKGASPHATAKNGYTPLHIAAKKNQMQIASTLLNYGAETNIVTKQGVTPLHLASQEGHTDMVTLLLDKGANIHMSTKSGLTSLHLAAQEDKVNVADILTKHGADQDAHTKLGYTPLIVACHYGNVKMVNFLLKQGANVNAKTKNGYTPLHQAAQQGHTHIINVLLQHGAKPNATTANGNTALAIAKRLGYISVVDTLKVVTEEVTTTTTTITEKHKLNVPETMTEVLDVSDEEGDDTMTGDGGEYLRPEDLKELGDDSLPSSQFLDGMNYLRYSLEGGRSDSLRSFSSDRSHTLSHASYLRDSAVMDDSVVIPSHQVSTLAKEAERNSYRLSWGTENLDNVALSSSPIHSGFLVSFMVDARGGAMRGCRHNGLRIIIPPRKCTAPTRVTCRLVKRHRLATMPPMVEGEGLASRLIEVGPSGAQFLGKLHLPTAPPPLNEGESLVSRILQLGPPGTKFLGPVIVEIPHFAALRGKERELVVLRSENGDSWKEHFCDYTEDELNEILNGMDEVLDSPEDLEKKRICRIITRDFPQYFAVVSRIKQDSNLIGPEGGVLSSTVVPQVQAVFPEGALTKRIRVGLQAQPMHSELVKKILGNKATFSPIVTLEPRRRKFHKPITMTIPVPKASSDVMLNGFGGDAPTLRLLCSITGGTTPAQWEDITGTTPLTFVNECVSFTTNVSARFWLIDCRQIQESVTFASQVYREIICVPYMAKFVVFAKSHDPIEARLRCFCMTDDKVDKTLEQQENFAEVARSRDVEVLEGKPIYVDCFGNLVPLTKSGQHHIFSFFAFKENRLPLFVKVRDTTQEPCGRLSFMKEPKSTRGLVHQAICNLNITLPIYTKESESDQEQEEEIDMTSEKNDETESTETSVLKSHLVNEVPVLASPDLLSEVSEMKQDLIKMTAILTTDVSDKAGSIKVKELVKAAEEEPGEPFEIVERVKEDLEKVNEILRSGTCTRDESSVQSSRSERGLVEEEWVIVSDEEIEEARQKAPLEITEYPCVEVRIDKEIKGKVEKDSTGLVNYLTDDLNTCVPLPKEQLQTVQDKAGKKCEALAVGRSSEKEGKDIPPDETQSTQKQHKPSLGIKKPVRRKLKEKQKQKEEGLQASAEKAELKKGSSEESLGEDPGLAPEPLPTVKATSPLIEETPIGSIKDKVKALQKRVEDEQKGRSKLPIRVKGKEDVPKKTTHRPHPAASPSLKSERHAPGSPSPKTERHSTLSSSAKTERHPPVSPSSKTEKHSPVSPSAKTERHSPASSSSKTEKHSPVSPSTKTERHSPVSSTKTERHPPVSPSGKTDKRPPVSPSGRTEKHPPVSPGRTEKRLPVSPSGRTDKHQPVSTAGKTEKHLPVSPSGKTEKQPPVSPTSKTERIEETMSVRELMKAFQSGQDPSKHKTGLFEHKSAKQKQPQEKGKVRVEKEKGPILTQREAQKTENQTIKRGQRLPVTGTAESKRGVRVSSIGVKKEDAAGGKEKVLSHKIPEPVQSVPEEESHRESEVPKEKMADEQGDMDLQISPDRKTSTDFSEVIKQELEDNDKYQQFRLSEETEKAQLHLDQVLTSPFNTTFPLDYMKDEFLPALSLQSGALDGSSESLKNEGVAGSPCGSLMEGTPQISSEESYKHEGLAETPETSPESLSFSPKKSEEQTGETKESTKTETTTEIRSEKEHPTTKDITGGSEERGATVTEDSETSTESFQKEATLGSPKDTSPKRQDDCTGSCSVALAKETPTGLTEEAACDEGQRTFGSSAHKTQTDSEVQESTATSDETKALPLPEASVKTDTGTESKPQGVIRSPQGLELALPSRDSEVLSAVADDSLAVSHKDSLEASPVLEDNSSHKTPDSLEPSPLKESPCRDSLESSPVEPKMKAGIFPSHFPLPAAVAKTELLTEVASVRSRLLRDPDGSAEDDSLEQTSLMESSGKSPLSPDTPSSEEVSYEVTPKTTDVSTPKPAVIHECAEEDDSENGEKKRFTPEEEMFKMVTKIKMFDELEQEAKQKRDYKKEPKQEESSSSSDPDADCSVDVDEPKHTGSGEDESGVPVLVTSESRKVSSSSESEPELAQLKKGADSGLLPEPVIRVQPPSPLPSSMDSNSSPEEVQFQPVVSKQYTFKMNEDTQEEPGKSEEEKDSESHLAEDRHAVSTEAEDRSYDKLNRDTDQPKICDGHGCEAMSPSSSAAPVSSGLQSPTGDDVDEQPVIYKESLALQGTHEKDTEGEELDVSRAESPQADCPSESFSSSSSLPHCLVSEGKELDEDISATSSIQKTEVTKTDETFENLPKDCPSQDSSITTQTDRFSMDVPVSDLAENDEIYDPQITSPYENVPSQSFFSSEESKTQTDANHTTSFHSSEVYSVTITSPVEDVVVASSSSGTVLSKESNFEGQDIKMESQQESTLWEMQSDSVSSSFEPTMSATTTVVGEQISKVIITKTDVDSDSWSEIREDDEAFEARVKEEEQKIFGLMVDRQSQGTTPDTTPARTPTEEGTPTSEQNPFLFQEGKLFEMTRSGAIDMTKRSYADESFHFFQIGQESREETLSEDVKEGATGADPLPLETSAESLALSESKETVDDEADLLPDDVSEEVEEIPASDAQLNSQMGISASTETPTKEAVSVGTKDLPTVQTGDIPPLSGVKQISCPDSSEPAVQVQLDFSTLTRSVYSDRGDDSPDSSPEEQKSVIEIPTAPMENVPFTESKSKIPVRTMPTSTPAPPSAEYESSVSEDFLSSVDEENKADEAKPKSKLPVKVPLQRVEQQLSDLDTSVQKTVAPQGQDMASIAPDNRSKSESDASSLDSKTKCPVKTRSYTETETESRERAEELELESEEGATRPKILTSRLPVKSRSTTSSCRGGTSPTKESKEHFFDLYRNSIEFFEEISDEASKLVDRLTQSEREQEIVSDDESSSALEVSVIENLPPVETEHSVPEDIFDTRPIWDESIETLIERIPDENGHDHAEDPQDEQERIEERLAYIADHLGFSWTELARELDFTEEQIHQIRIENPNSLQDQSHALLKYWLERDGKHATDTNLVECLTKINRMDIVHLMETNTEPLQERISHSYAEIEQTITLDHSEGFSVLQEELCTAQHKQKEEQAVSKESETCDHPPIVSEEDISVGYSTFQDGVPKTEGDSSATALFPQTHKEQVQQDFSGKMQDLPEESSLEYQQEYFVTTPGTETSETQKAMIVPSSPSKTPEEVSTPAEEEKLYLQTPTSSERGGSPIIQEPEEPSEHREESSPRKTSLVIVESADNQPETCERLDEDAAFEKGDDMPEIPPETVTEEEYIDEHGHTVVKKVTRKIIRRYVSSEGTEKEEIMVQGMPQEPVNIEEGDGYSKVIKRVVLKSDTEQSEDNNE
Sequence of UniProt Q9UKU0 (Q9UKU0 whole entry, looked up): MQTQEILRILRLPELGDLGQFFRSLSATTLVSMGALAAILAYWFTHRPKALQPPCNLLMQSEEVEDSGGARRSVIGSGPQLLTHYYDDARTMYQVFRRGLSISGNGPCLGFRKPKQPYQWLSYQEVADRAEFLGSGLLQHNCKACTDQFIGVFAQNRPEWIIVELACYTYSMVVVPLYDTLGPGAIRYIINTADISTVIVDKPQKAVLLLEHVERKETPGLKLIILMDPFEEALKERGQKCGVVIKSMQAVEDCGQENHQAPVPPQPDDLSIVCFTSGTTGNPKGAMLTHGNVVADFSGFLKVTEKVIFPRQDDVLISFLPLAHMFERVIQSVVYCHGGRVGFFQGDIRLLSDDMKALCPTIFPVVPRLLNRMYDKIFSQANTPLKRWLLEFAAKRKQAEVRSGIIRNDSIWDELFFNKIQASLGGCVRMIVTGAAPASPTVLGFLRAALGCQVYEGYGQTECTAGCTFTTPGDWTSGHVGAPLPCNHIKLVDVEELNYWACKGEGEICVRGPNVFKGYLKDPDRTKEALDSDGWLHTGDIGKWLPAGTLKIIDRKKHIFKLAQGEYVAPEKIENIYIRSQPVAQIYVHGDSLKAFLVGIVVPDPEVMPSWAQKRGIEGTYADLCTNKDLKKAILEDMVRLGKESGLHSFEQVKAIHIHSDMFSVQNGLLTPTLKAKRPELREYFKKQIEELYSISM
Sequence of UniProt O00244 (O00244 whole entry, looked up): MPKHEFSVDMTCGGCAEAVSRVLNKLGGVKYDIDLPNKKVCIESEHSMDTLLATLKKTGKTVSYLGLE

Target	log2 fold change
ATF1 (UniProt P18846)	0.035 (inactive)
ARFIP1 isoform 2 (UniProt P53367)	-0.147 (inactive)
ACSL6 isoform 1 (UniProt Q9UKU0)	-0.066 (inactive)
ARGLU1 (UniProt Q9NWB6)	0.184 (inactive)
BCLAF1 (UniProt Q9NYF8)	0.02 (inactive)
B4GALNT1 (UniProt Q00973)	0.083 (inactive)
ARFGAP1 (UniProt Q8N6T3)	-0.015 (inactive)
ANK2 (UniProt Q01484)	-0.265 (inactive)
ACTR1B (UniProt P42025)	0.034 (inactive)
AMD1 (UniProt P17707)	-0.089 (inactive)
APOH (UniProt P02749)	0 (inactive)
APH1A (UniProt Q96BI3)	-0.037 (inactive)
AUP1 (UniProt Q9Y679)	-0.102 (inactive)

Compound: Cc1nc(Nc2n[nH]c3c2CN(C(=O)N[C@H](CN(C)C)c2ccccc2)C3(C)C)c2sccc2n1
Experiment: as above
Summary of the method: as §1

Target	log2 fold change
BSCL2 isoform 4 (UniProt Q96G97)	0.026 (inactive)
ARL3 (UniProt P36405)	0.006 (inactive)
ABCA4 (UniProt P78363)	0.095 (inactive)
ALG14 (UniProt Q96F25)	0.026 (inactive)
AFDN isoform 5 (UniProt P55196)	-0.135 (inactive)
AP2M1 (UniProt Q96CW1)	0.031 (inactive)
ASB6 (UniProt Q9NWX5)	-0.279 (inactive)
ATOX1 (UniProt O00244)	0.036 (inactive)
ADPRH (UniProt P54922)	0.026 (inactive)
ADAMTS5 (UniProt Q9UNA0)	0.052 (inactive)
AASDH (UniProt Q4L235)	-0.149 (inactive)
ATP7B (UniProt P35670)	-0.017 (inactive)
ATRN (UniProt O75882)	-0.055 (inactive)
BRD3 (UniProt Q15059)	-0.031 (inactive)
ACP1 (UniProt P24666)	-0.071 (inactive)
BRIP1 (UniProt Q9BX63)	0.036 (inactive)
ATXN3 isoform 1 (UniProt P54252)	-0.11 (inactive)
ARRDC1 (UniProt Q8N5I2)	0.065 (inactive)

Target	log2 fold change
ACTBL2 (UniProt Q562R1)	-0.067 (inactive)
ADAM15 (UniProt Q13444)	-0.043 (inactive)
AIP (UniProt O00170)	-0.009 (inactive)
ARHGAP25 isoform 4 (UniProt P42331)	-0.276 (inactive)
ABHD11 (UniProt Q8NFV4)	-0.006 (inactive)
ATF1 (UniProt P18846)	-0.09 (inactive)
ARFIP1 isoform 2 (UniProt P53367)	-0.049 (inactive)
ACSL6 isoform 1 (UniProt Q9UKU0)	-0.066 (inactive)
ARGLU1 (UniProt Q9NWB6)	-1.13 (active)
BCLAF1 (UniProt Q9NYF8)	-0.609 (active)
B4GALNT1 (UniProt Q00973)	0.012 (inactive)
ARFGAP1 (UniProt Q8N6T3)	-0.193 (inactive)
ANK2 (UniProt Q01484)	0.041 (inactive)
ACTR1B (UniProt P42025)	-0.011 (inactive)
AMD1 (UniProt P17707)	0.001 (inactive)
APOH (UniProt P02749)	0.031 (inactive)
APH1A (UniProt Q96BI3)	-0.04 (inactive)
AUP1 (UniProt Q9Y679)	-0.055 (inactive)

Compound: Cc1nc(Nc2ncc(C(=O)Nc3c(C)cccc3Cl)s2)cc(N2CCN(CCO)CC2)n1 [dasatinib]
Experiment: as above
Summary of the method: as §1

Target	log2 fold change
BSCL2 isoform 4 (UniProt Q96G97)	-0.14 (inactive)
ARL3 (UniProt P36405)	0.001 (inactive)
ALG14 (UniProt Q96F25)	0.003 (inactive)
AFDN isoform 5 (UniProt P55196)	-0.16 (inactive)
AP2M1 (UniProt Q96CW1)	0.048 (inactive)
ATOX1 (UniProt O00244)	0.161 (inactive)
ADAMTS5 (UniProt Q9UNA0)	0.033 (inactive)
AASDH (UniProt Q4L235)	0.063 (inactive)
ATP7B (UniProt P35670)	-0.153 (inactive)
ATRN (UniProt O75882)	-0.047 (inactive)
BRD3 (UniProt Q15059)	-0.319 (inactive)
ACP1 (UniProt P24666)	-0.129 (inactive)
BRIP1 (UniProt Q9BX63)	-0.09 (inactive)
ARRDC1 (UniProt Q8N5I2)	-0.073 (inactive)
ACTBL2 (UniProt Q562R1)	0.398 (inactive)
ADAM15 (UniProt Q13444)	-0.009 (inactive)
AIP (UniProt O00170)	-0.144 (inactive)
ARHGAP25 isoform 4 (UniProt P42331)	-0.421 (inactive)
ABHD11 (UniProt Q8NFV4)	0.073 (inactive)
ARFIP1 isoform 2 (UniProt P53367)	-0.316 (inactive)
ACSL6 isoform 1 (UniProt Q9UKU0)	0.036 (inactive)
ARGLU1 (UniProt Q9NWB6)	0.146 (inactive)
BCLAF1 (UniProt Q9NYF8)	0.081 (inactive)
B4GALNT1 (UniProt Q00973)	0.076 (inactive)
ARFGAP1 (UniProt Q8N6T3)	-0.097 (inactive)
ANK2 (UniProt Q01484)	-0.277 (inactive)
ACTR1B (UniProt P42025)	0.034 (inactive)
APOH (UniProt P02749)	-0.281 (inactive)
APH1A (UniProt Q96BI3)	-0.039 (inactive)
AUP1 (UniProt Q9Y679)	-0.097 (inactive)

From the supplement of paper PMC10849652
